Measurements as given in PubChem BioAssay AID1347041 (National Center for Advancing Translational Sciences (NCATS), 2019).
“And” between values parts separate entries of the source, which are not always exact repeats. Identical values can stand only once. Screen size: about 480,000 compounds; about 740 (0.15%) were called active. No stated cut-off is given here; in the data, active means activity change below about -30%; inconclusive means mostly about -25% to -30%; inactive means weaker than that. The list comes from a sample in which actives are over-represented; it also holds similar structures and randomly drawn compounds. The source holds several records for some structures; these can differ, active in one and inactive in another.

Each compound was assayed against L-lactate dehydrogenase A chain (Homo sapiens) (UniProt P00338) (assay: qHTS assay for inhibitors of human lactate dehydrogenase). Details: purified LDHA, NADH/diaphorase-resazurin fluorescence; stronger effect = lower value.
Description: LDH is a key glycolytic enzyme that catalyzes the final step in the glycolytic pathway, reducing pyruvate to lactate and regenerating NAD+ equivalents necessary for continued glycolysis. LDHA has been linked to the carcinogenesis and malignancy in numerous forms of cancers and many other diseases. Consequently, both pharma and academia have invested in significant research efforts to identify small molecule therapeutics. Such attempts have been stalled or abandoned due to limited success in discovering potent and drug-like inhibitors that can be utilized to validate LDHA in vivo as a drug target, a necessary step toward advancing such a molecule towards the clinic Towards this goal we designed and performed a quantitative high-throughput screening (qHTS) campaign to discover novel compounds that are potent inhibitors of LDHA enzyme activity and cancer cell line growth.
The assay was optimized to 1536-well plates. Briefly, 3 µL of human lactate dehydrogenase 5 (#A38558H, Meridian Life Science, Inc., Memphis, TN) in LDH assay buffer (200 mM Tris HCl pH 7.4, 100 microM EDTA and 0.01% Tween-20) was added to a black solid bottom 1536-well assay plate (Greiner Bio-One) using a BioRAPTR FRD dispenser (Beckman Coulter, Brea, CA). A 1536-well pintool dispenser outfitted with 20 nL pins (Wako Automation, San Diego, CA) was used to transfer 23 nL of DMSO-solubilized compound (both library and vehicle controls) to each 1536-well assay plate. Following compound transfer, 1 µL of substrate solution containing NADH and sodium pyruvate (Sigma-Aldrich, St. Louis, MO) in LDH assay buffer was dispensed via BioRAPTR FRD to initiate the reaction. Final concentrations in the 4 microL reaction volume were 2 nM LDHA enzyme, 0.06 mM NADH and 0.2 mM sodium pyruvate. Following a 5 minute incubation period at room temperature, 1 µL of detection reagent (C. kluyveri diaphorase (Sigma-Aldrich) and resazurin sodium salt (Sigma-Aldrich) in LDH assay buffer) was added to a total volume of 5 µL. Final concentrations of detection reagents were 0.133 mg/mL diaphorase and 37 µM resazurin. Plates were immediately transferred to a ViewLux microplate imager (PerkinElmer, Waltham, MA), and any resulting resorufin fluorescence was measured (ex540, em590 nm) at 0 and 20 minutes. Fluorescence was normalized using enzyme-free and DMSO-treated control wells on each plate.
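Further: values are at about 110 or 230 µM; plate controls were DMSO wells for no effect and wells without enzyme for full effect.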

Activity change, active:
CCOc1ccccc1NC(=O)Cc1c(C)[nH]n(-c2nc(-c3ccccc3)cs2)c1=O -42.8%
Cc1oc(-c2ccccc2)nc1CC(=O)N(C)CC(=O)Nc1cccc2ccccc12 -30.2%
O=C(NN=Cc1ccccc1O)NN=Cc1ccccc1O -72%
Cc1ccc(-c2nc(=N)sn2Cc2ccccc2)cc1 -80.9%
O=C(O)COCCOCC(=O)O -30%
Cc1cc(Nc2ccccc2)n2nc(Cc3ccc(Cl)cc3)nc2n1 -32.3%

Activity change, 0.923% (inactive) and -41.4% (active):
O=S(=O)(Cc1nnnn1-c1ccccc1)c1ccccc1

Activity change, -0.186% (inactive) and -35% (active):
O=C(COc1ccccc1F)OCc1cc(=O)n2nc(C3CCCCC3)sc2n1

Activity change, inactive:
COC(=O)c1cc(NCC(=O)N2CCNC2=O)ccc1Cl -2.4%
COc1ccc(Br)cc1/C=C1\Cc2ccccc2C1=O 0.293%
Cc1ccc(-c2nnn(Cc3csc(-c4ccccc4Cl)n3)n2)cc1 -3.25%
CCN(CC)C(=O)c1ccc(CSC(F)F)o1 -3.64%
CC(=O)Nc1ccc(S(=O)(=O)NC2(C(F)(F)F)C(=O)Nc3c2c(=O)[nH]c(=O)n3Cc2ccccc2)cc1 (configuration not stated) -3.74%
CCOC(=O)c1cc(S(=O)(=O)Nc2cccc(C)c2C)[nH]n1 -1.21%
Cc1nc2nc(CN)nn2c(C)c1CCC(=O)NC1CCCCC1 10.1%
CC(=O)c1c(C)[nH]c(C)c1C -0.832%
Cc1cc(C)n2ncc(-c3noc(C(=O)NC4CCCC4)n3)c2n1 -0.0013%
O=C(O)CCC(=O)O 0.526%
CC(C)CC(NC(=O)COc1ccc(Oc2ccccc2)cc1)C(=O)O (configuration not stated) -0.172%
Cc1ccc(OCC(=O)OCc2cc(=O)n3nc(C4CC4)sc3n2)cc1 -4.61%
CCCNc1c(NS(=O)(=O)c2ccc(F)c(F)c2)c(=O)oc2ccccc12 0.151%
COc1ccc(Oc2c(C)oc3cc(OCC(=O)N4CCC(C(N)=O)CC4)ccc3c2=O)cc1 -1.42%
Cn1ccnc1Sc1nc2c(c(=O)n(C)c(=O)n2C)n1Cc1ccc(F)cc1 1.87%
FC(F)(F)c1ccc(Cl)c(N/N=C/c2c(Cl)cccc2Cl)c1 -0.292%
CN(Cc1ccc(OC(F)F)cc1)C(=O)c1nn(Cc2ccccc2)c(=O)c2ccccc12 13.3%
O=C(Nc1ccc2c(c1)OCCCO2)c1ccccc1OCc1ccc(F)cc1 7.94%
Cc1ccc(NC(=O)CN(C)C(=O)c2nc(-c3ccccc3)oc2C)cc1 -4.78%
COc1ccc(-c2c(C)c3cc(OS(=O)(=O)c4ccc(F)cc4)ccc3oc2=O)cc1OC 1.58%
O=[N+]([O-])c1cc(S(=O)(=O)Nc2ccc(Cl)cc2)ccc1N/N=C/c1ccccc1C(F)(F)F 3.88%
NC(=O)c1ccc(NC(=O)CCc2ncc(-c3c(F)cccc3F)o2)cc1 -1.68%
CCN(CC(=O)N(C)C)Cc1ccc(F)c2cccnc12 0.454%
CC(=O)Nc1cccc(NC(=O)c2nc(-c3ccccc3)oc2C)c1 -3.27%
O=C1CN(CC(=O)Nc2c(Cl)cc(Cl)cc2Cl)CCN1 -9.74%
O=C(CSc1nnnn1C1CCCC1)N1CCCC1c1ccc2c(c1)OCCCO2 (configuration not stated) -4.78%
Cc1cc2nc(/C(C#N)=C/c3ccccc3)[nH]c2cc1C 9.89%
CC1CCCN(CCOCCOc2ccccc2-c2ccccc2)C1 (configuration not stated) -8.67%
Cc1ccc(NC(=O)C2=Cc3sc4c(c3CS2)CCCC4)c(C)c1 4.96%
O=C(OCc1ncc(-c2ccccc2)o1)c1c(F)cccc1Cl -4%
Cc1cc(C)cc(Nc2nc3ccccc3nc2NS(=O)(=O)c2ccccc2)c1 -9.61%
CCCCCCCCCOc1ccc(C(=O)c2ccccc2)cc1 2.28%
CCN(CC(=O)NCc1cccs1)C(=O)c1cccc(S(=O)(=O)N(C)c2ccc(C)cc2)c1 2.57%
CC(C)(C)C(=O)N1CCC(C(=O)N2CCC(c3nc4ccccc4o3)CC2)CC1 0.769%
CCOC(=O)/C=C/c1cc(C(=O)OCC)c(/C=C/C(=O)OCC)cc1C(=O)OCC -12.2%
O=C(O)CCC(=O)Nc1ccc2c(C(C(=O)O)N3CCN(c4ccccc4)CC3)c[nH]c2c1 (configuration not stated) -5.22%
CCN(c1ccccc1)c1nnc(NC(=O)Nc2ccccc2OC)s1 -2.61%
Cc1ccccc1NC(=O)Cc1nnc(SCC(=O)c2ccc(C#N)cc2)n1C 2.1%
O=C(O)C(Br)Cc1ccc(Cl)cc1Cl (configuration not stated) 27.6%
